High-throughput results (PubChem BioAssay)
Most compounds without a hit are left out; they make up all but 5.6% or so of the library.
M18AAP inhibitor = blocks P. falciparum M18 aspartyl aminopeptidase | recombinant PfM18AAP, H-Glu-NHMec fluorogenic cleavage | inhibition, % at 7.35 µM | 290,000 compounds, 1.2% hits;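 active = inhibition above the campaign mean inhibition over all tested compounds plus 3 SD, cut at about 28% in these data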;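 note: 0% = plate median of test compound wells and 100% = 2 mM ZnCl2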
ALR inh = blocks human ALR sulfhydryl oxidase activity; purified ALR, DTT oxidation, H2O2 HRP-luminol luminescence; inhibition, % (concentration not given with the values); 290,000 compounds, 3.8% hits; P55789;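 active = mean replicate inhibition above about 79%, with every replicate also reaching it, limit read from the data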
PfGluPho inh = PfG6PD (Plasmodium falciparum) enzyme inhibition. PfGluPho enzyme, NADPH resazurin-diaphorase fluorescence. AID 504690. 350,000 compounds, 0.78% hits. inhibition, % at 20 µM;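 active = inhibition reaching at least a set limit at 20 µM in the primary screen, cut at about 59% in these data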;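 note: 0% = DMSO wells with substrate and 100% = DMSO wells lacking glucose-6-phosphate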
Cardio protect = modulators protecting cardiomyocytes from myocardial damage; AID 588492; 360,000 compounds, 0.63% hits; protection from H2O2 cell death, % at 20 µM; H9c2 cardiomyocytes, H2O2 injury protection, ATPLite, 2 h;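 active = compounds giving at least 50% protection of heart cells from peroxide-induced death in the single-dose screen, raw or plate-pattern-corrected value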;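 note: 0% = DMSO wells with peroxide and 100% = DMSO wells without peroxide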
PHOSPHO1 block = blocks human PHOSPHO1 phosphatase activity | recombinant PHOSPHO1, absorbance phosphatase assay | 290,000 compounds, 1.1% hits | inhibition, % at 13.3 µM; in the data active = inhibition above about 60%
Target sequence (Q8TCT1 whole entry, looked up): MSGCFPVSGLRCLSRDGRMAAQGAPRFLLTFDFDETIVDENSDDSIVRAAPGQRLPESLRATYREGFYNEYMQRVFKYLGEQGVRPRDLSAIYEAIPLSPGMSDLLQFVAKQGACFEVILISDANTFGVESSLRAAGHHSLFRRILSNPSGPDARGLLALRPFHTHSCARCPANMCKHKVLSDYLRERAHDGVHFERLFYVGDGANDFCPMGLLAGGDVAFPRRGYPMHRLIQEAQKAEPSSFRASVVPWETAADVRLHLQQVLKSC
* marks the source's active call; other numbers are inactive results; . = not tested or not shown.

SMILES	M18AAP inhibitor	ALR inh	PfGluPho inh	Cardio protect	PHOSPHO1 block
Cc1ccc(CNC(=O)c2cc3c(-c4ccc(Cl)cc4)nn(C)c3s2)o1	-4	80*	36	2	3
CCCn1nc(C(=O)Nc2cc(OCC)c(N3CCOCC3)cc2OCC)c2ccccc2c1=O	.	.	29	56*	.
CC(=O)NC(c1cccc(F)c1)c1nc(-c2cccc(C(F)(F)F)c2)cs1 (configuration not stated)	.	.	.	-5	.
O=C(NNC(=O)c1cc(Br)ccc1O)c1csc(N2CCOCC2)n1	.	.	-40	66*	.
CCn1c(=O)cc(SCC(=O)NCc2ccc(C)o2)c2ccccc21	-5	98*	14	4	13
O=C(CNCc1cccs1)Nc1ccc(S(=O)(=O)N2CCCCC2)cc1	7	-6	3	-3	20
O=C(CSc1nc(=O)n(CCCN2CCOCC2)c2c1CCCC2)Nc1ccc(Cl)cc1	.	96*	6	-1	.
S=c1[nH]ccc2ccccc12	.	.	55	12	.
CC(/C=N/n1c(-c2ccccn2)n[nH]c1=S)=C\c1ccccc1	-2	96*	18	4	20
Cc1nn(CC(=O)N2CCCC2)c(=O)c2cc3cc(F)ccc3n12	-2	-2	1	0	47
O=C(CNC(=O)c1ccc([N+](=O)[O-])cc1)c1ccccc1	-21	0	9	3	9
COc1ccc2c(c1OC)C(=O)N1c3ccccc3C(=O)N(c3ccccc3)C21 (configuration not stated)	6	-6	9	54*	24
CCC/C=C1/CCCOC(C(=O)NCc2ccc(C)o2)(C(F)(F)F)C1 (configuration not stated)	.	10	9	3	.
O=C(O)c1ccccc1C(=O)Nc1ccc(-c2csc(-c3ccccc3)n2)cc1	-12	99*	-40	-7	0
CC(C)(C)OC(=O)N[C@@H](C(=O)OC(C)(C)C)c1ccc2c(c1)OCO2	.	-3	12	6	.
CCCc1ccc2c(C(F)(F)F)cc(C(F)(F)F)cc2n1	.	.	.	8	.
Cc1ccc(CNC(=O)CS(=O)(=O)Cc2nc(-c3ccccc3F)oc2C)cc1	1	-10	-13	-4	18
CS(=O)(=O)c1ccc(C(=O)NCCN2C(=O)S/C(=C\c3cccnc3)C2=O)cc1[N+](=O)[O-]	9	100*	26	-17	34
CCOc1ccc2nc(NC(=O)CSc3nc(-c4ccccc4)c(C#N)c(=O)[nH]3)sc2c1	2	.	-61	-2	-21
COC(=O)CSc1ncnc2c1sc1nc(-c3ccco3)c3c(c12)CC(C)(C)OC3	-2	1	.	.	13
CC(C)N(c1ccccc1)c1ccc(NC(=S)NCCN(C)C)cc1	18	99*	-4	-14	-13
C=CCn1c(SCC(=O)Nc2ccc(O)cc2)nc2sc(CC)cc2c1=O	5	97*	-11	10	27
CC1(c2ccccc2)NC(=O)N(CC(=O)NCc2cccc(Cl)c2)C1=O (configuration not stated)	-5	-1	2	5	16
NS(=O)(=O)c1ccc(Sc2nc3ccccc3s2)c([N+](=O)[O-])c1	6	98*	2	-14	18
CN1CCc2nc3ccccc3c(C(=O)OCC(=O)N(CCC#N)c3ccccc3)c2C1	0	-7	10	58*	-4
SMILES	M18AAP inhibitor	ALR inh	PfGluPho inh	Cardio protect	PHOSPHO1 block
Cc1ccn2c(NC3CCCC3)c(-c3ccncc3)nc2c1	2	98*	-8	1	-7
COCCn1c(SCC(=O)N(C)c2ccccc2)nc2c([nH]c3ccccc32)c1=O	-1	24	1	-1	48
Nc1nc(SCC(=O)Nc2ccc([N+](=O)[O-])cc2)[nH]c(=O)c1NC(=O)c1ccc(Br)cc1	-2	-22	-37	4	12
Cc1ccc2c(c1)S(=O)(=O)c1ccc3ccccc3c1N2	.	.	13	-5	.
COc1cc(C(=O)O)c2c(c1C)OC(=O)c1c(C)cc(O)c(C=O)c1O2	.	99*	-21	1	.
COc1ccccc1NC(=O)C(C)OC(=O)/C=C/c1ccc2ccccc2n1 (configuration not stated)	.	94*	6	0	.
CCC(=O)N1CCN(c2ccccc2NC(=O)c2ccc(-c3cccc([N+](=O)[O-])c3)o2)CC1	1	-1	5	107*	-32
CS(=O)(=O)n1c2ccccc2c(=O)n1-c1ccccc1CCl	.	.	.	5	.
CCN(c1ccc(NC(=O)CSCc2c(C)noc2C)cc1)C(C)C	.	99*	10	0	.
Cc1oc(-c2cccc(Cl)c2)nc1CN1CCC(C(=O)NC2CC2)CC1	-5	-2	0	8	17
O=C(CCCN1C(=O)/C(=C/c2ccccc2OC(F)F)SC1=S)Nc1cccnc1	.	.	25	-5	.
